PubChem BioAssay (NCATS)
“And” between values parts separate entries of the source, which are not always exact repeats. Equal entries are not always repeated. Inconclusive results are not listed. The source made the active and inactive calls. Unless noted, calls come from the whole dose curve; as a rule, active = well fitted curve in the direction sought with a large enough effect; inconclusive = small, poorly fitted or top-dose-only effect, or another doubt; inactive = no such curve, though single readings can be large; an effect the other way counts as inactive or inconclusive.

Key:
[1] = biological target: Ubiquitin carboxyl-terminal hydrolase 1 (Homo sapiens) (UniProt O94782); assay: Inhibitors of USP1/UAF1: Pilot qHTS (AID 504865); note: nearly all actives have a fitted effect of over 35% in size; note: potency is the fitted concentration of half-maximal effect
Sequence of Ubiquitin carboxyl-terminal hydrolase 1 (Homo sapiens) (O94782 whole entry, looked up): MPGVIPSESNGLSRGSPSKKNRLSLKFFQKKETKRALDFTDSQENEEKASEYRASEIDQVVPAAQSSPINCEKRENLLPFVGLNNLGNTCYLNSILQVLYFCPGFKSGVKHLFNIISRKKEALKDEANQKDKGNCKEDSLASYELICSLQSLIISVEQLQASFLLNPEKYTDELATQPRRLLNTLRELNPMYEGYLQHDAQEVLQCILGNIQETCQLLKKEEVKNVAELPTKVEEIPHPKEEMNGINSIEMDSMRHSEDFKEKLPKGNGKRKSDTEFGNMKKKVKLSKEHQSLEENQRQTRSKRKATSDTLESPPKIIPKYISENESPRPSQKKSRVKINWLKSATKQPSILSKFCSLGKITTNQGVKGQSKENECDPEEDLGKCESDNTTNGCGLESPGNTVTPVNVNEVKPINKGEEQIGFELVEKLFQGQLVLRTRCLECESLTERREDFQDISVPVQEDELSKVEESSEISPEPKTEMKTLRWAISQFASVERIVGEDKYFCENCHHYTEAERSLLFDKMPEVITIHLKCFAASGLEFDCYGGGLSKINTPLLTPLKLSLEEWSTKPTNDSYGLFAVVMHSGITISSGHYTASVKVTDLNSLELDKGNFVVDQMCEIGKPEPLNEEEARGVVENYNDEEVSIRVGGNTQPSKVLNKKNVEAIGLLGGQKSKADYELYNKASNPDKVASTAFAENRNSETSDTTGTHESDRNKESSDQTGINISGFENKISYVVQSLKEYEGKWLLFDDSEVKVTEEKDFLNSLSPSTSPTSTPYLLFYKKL
In short: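 USP1/UAF1 complex at 1 nM preincubated 15 min at room temperature with compound, then Ub-Rho substrate added at 150 nM final. Fluorescence (480/540 nm) read kinetically in 50 mM HEPES pH 7.8, 0.5 mM EDTA, 1 mM TCEP, 0.1 mg/ml BSA, 0.01% Tween-20.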

[2] = qHTS for Inhibitors of ATXN expression: Validation of Cytotoxic Assay (AID 588349); note: % is set by controls: 0 for no effect and ±100 for the full control effect
In short: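 Cytotoxicity counter-screen: ATP-based luminescent viability (CellTiter Glo) after 72 hr exposure of HEK293 cells to a compound titration at 37 degrees C.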

[3] = qHTS for Inhibitors of ATXN expression: Validation (AID 588378); note: nearly all actives have a fitted effect of over 75% in size; note: potency is the fitted concentration of half-maximal effect
In short: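 HEK293 cells carrying ATXN2-firefly luciferase reporter, treated with compound 24 h at 37 °C. Viability read first by CellTiter-Fluor (405/525 nm), then reporter expression by Bright-Glo luminescence; controls were a known ATXN2 expression inhibitor and a luciferase inhibitor.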

[4] = biological target: DNA dC->dU-editing enzyme APOBEC-3G (Homo sapiens) (UniProt Q9HC16); assay: qHTS for inhibitors of Vif-A3G interactions: Validation (AID 588379); note: 0% is about no effect
In short: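 Yellow fluorescence (Ex 488, Em 500-530) of Vif-coexpressing HeLa A3G-eYFP cells, scanned by Acumen cytometer, reports blocked A3G degradation. Cells plated at 700/well overnight at 37 deg C before compound addition, then a further overnight compound incubation at 37 deg C.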

[5] = biological target: phosphoglycerate mutase (Leishmania major) (UniProt Q4Q090); assay: qHTS Validation Assay to Find Inhibitors of Phosphoglycerate Mutase (AID 504548); note: series mostly up to about 58 µM; % is set by controls: 0 for no effect and ±100 for the full control effect
Sequence of phosphoglycerate mutase (Leishmania major) (Q4Q090 1-553): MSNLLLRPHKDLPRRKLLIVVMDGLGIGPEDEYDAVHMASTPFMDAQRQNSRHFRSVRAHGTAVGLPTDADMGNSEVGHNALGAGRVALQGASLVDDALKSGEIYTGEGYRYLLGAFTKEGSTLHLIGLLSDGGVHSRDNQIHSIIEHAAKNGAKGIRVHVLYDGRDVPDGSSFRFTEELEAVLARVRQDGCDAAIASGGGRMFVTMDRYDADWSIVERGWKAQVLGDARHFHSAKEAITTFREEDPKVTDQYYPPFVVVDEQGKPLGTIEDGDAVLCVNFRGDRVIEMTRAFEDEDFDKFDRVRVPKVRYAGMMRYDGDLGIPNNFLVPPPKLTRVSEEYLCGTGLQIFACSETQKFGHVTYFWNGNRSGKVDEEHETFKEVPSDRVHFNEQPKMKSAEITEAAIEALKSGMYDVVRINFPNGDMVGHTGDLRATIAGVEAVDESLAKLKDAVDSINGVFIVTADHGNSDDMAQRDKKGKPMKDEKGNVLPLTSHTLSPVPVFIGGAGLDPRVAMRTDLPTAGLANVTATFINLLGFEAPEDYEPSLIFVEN
In short: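 Lm PGAM 1.25nM final; 100 mM TEA pH 7.6, 5 mM MgCl2, 0.01% Tween-20; 45 min RT; Kinase-GloPlus, 10 min; end-point luminescence. Enzyme-free wells as negative controls.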

[6] = biological target: Estrogen receptor (Homo sapiens) (UniProt P03372); assay: qHTS assay for small molecule agonists of estrogen receptor alpha signaling (AID 588514; calls by dose curve;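 note: 0% = vehicle only and 100% = reference agonist; nearly all actives have a fitted effect of over 70% in size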)
Sequence of Estrogen receptor (Homo sapiens) (P03372 whole entry, looked up): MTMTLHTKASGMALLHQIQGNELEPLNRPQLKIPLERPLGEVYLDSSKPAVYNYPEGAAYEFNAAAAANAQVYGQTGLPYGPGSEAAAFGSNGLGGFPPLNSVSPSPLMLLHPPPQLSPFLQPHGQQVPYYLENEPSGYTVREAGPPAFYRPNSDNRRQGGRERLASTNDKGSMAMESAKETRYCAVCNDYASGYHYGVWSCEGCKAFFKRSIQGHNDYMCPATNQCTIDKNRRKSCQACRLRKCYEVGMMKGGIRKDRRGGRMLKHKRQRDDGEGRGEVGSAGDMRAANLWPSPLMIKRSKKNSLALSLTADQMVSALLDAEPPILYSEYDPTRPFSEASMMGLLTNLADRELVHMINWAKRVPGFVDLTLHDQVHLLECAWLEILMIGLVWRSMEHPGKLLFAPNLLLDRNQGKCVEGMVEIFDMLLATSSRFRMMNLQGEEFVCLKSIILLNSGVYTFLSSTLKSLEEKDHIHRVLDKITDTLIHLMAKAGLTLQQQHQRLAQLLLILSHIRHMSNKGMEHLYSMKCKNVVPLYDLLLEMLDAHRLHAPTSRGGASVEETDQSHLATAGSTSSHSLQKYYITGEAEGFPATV
In short: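 EC50 and efficacy came from Hill fits of beta-lactamase reporter signal (CCF4 dye, 2 h at room temperature) scaled between DMSO and 20 nM 17-beta-estradiol. Agonist mode: HEK293 ER-alpha-UAS-bla cells in charcoal/dextran-stripped serum medium, 18 h compound exposure at 37 C.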

[7] = biological target: Androgen receptor (Homo sapiens) (UniProt P10275); assay: qHTS assay for small molecule agonists of androgen receptor signaling (AID 588515; active = well fitted curve in the direction sought with a large enough effect in the signal ratio, with a control signal flat; the % refers to the signal ratio; note: % is set by controls: 0 for no effect and ±100 for the full control effect); conditions: AR-UAS-bla HEK293, beta-lactamase ratio, agonist 16 h; stronger effect = higher value
Sequence of Androgen receptor (Homo sapiens) (P10275 whole entry, looked up): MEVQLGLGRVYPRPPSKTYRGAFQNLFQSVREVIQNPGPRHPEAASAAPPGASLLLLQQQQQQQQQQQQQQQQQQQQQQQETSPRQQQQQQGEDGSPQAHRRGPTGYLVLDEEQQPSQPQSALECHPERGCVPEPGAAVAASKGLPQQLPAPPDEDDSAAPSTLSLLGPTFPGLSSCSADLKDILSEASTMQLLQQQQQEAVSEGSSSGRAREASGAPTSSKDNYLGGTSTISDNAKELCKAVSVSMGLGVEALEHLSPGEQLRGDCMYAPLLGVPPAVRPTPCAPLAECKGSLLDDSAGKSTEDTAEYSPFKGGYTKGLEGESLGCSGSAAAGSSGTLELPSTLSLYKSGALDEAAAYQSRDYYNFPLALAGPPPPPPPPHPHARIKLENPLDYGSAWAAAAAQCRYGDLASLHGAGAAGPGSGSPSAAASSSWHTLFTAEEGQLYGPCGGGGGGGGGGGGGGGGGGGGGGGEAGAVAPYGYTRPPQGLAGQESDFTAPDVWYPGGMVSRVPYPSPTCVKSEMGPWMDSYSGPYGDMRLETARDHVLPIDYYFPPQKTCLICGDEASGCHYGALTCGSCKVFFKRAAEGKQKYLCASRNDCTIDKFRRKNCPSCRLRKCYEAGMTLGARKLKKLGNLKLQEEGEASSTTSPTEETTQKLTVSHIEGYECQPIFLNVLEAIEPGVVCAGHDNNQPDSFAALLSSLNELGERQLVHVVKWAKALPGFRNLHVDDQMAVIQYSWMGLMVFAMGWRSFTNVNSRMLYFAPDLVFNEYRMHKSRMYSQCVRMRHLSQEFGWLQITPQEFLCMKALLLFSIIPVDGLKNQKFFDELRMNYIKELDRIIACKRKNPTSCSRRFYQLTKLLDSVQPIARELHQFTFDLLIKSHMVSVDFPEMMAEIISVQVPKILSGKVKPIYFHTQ
In short: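 Stimulation of an AR-responsive β-lactamase reporter in GripTite HEK293 cells was measured after 16 h compound exposure at 37 °C, via CCF4 fluorescence after 2 h RT. EC50 from Hill fits, normalized to R1881 at 30 nM.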

[8] = biological target: Vitamin D3 receptor (Homo sapiens) (UniProt P11473); assay: qHTS assay for small molecule agonists of vitamin D receptor signaling (AID 588543; calls by dose curve;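 note: 0% = DMSO basal and 100% = reference agonist control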)
Sequence of Vitamin D3 receptor (Homo sapiens) (P11473 whole entry, looked up): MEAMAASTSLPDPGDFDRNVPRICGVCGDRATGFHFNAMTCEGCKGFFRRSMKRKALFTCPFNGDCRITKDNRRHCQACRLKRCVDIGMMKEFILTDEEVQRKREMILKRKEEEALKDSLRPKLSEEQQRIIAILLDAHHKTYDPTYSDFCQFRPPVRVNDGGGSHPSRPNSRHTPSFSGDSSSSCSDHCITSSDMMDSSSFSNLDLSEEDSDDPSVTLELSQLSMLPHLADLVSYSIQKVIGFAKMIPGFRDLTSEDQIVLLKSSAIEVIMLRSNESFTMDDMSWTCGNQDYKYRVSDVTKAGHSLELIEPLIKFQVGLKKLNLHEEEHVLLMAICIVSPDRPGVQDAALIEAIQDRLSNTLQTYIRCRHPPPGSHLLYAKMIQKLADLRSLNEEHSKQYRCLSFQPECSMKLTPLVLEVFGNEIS
In short: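 VDR-UAS-bla HEK293T cells, 2000/well, 2% charcoal-stripped FBS; compound titration 16 h at 37 C; CCF4 beta-lactamase ratio read. Normalized to 50 nM 1-alpha,25-dihydroxyvitamin D3 (100%) and DMSO; Hill fit gives EC50, efficacy.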

[9] = biological target: Thyroid hormone receptor beta (Homo sapiens) (UniProt P10828); assay: qHTS assay for small molecule agonists of thyroid hormone receptor beta signaling (AID 588545; calls by dose curve;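 note: 0% = DMSO only and 100% = 10 nM T3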)
In short: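 Stimulation of a TR-driven beta-lactamase reporter was quantified in GripTite HEK 293 cells. Compound series ran for 18 hrs; curves were normalized to T3 and DMSO controls and fitted to yield EC50.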

[10] = biological target: Glucocorticoid receptor (Homo sapiens) (UniProt P04150); assay: qHTS assay for small molecule agonists of glucocorticoid receptor signaling (AID 588532; active = well fitted curve in the direction sought with a large enough effect in the signal ratio, with a control signal flat; the % refers to the signal ratio;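 note: 100% = dexamethasone at 0.1 µM and 0% = DMSO only wells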); conditions: HeLa MMTV-bla, beta-lactamase ratio, agonist, 18 h; stronger effect = higher value; percent of dexamethasone control, DMSO zero
Sequence of Glucocorticoid receptor (Homo sapiens) (P04150 whole entry, looked up): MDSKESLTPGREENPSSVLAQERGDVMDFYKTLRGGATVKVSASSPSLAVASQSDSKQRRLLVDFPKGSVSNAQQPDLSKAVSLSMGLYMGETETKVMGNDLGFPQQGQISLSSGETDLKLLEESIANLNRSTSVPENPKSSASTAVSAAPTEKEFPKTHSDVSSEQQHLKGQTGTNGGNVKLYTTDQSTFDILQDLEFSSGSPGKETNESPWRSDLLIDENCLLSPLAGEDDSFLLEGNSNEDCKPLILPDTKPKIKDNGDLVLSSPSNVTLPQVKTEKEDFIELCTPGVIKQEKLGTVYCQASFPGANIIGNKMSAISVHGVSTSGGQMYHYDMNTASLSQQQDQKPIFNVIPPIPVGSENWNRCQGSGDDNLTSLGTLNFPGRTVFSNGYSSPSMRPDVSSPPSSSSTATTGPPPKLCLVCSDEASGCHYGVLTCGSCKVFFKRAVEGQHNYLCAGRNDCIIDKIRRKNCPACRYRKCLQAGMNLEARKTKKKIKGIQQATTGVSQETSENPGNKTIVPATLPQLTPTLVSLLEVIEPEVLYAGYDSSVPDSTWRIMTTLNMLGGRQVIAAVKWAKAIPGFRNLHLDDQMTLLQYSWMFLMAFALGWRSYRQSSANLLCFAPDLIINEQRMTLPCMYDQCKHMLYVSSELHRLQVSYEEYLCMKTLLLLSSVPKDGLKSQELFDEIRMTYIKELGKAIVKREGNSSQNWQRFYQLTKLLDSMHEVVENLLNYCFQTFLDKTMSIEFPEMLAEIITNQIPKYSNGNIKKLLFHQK
In short: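 Titration series, up to 92 uM, applied to GRE-bla HeLa cells for 18 h at 37 C. Detection by CCF4 FRET substrate after 2 h at RT.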

[11] = biological target: Glucocorticoid receptor (Homo sapiens) (UniProt P04150); assay: qHTS assay for small molecule antagonists of glucocorticoid receptor signaling (AID 588533; active = well fitted inhibition curve with a large enough effect in the signal ratio, with a control signal flat, not every such curve was filed as active; the % refers to the signal ratio;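 note: cells stimulated with 2 nM dexamethasone as agonist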; note: potency is the fitted concentration of half-maximal effect)
In short: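 Antagonist-mode qHTS: compound titrations added to GRE-bla HeLa cells, then dexamethasone 2 nM final; 18 h, 37 C. CCF4 FRET fluorescence normalized to dexamethasone and DMSO; IC50 from Hill fit.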

[12] = biological target: Peroxisome proliferator-activated receptor gamma (Homo sapiens) (UniProt P37231); assay: qHTS assay for small molecule agonists of peroxisome proliferator-activated receptor gamma signaling (AID 588536; active = well fitted curve in the direction sought with a large enough effect in the signal ratio, with a control signal flat, not every such curve was filed as active; the % refers to the signal ratio;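 note: 0% = DMSO basal wells and 100% = rosiglitazone at 2 µM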)
Sequence of Peroxisome proliferator-activated receptor gamma (Homo sapiens) (P37231 whole entry, looked up): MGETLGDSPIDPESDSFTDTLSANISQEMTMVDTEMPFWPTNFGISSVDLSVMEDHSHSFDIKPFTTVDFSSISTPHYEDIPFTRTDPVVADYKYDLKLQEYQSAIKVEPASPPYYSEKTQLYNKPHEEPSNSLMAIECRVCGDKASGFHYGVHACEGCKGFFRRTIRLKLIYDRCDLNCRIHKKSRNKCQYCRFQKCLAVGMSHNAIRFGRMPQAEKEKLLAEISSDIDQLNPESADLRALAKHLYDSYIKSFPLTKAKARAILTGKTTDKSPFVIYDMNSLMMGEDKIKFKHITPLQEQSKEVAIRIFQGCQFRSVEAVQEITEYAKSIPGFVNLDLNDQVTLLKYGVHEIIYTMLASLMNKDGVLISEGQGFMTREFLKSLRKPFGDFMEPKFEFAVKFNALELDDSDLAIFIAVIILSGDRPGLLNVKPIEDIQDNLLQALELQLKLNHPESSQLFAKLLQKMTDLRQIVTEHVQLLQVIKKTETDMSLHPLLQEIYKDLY
In short: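 Compound treatment: 16 h, 37 C, HEK293 GeneBLAzer cells. Detection: CCF4, 2 h RT. Values: Hill-fit EC50, efficacy as % of 2 uM rosiglitazone.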

[13] = biological target: Peroxisome proliferator-activated receptor gamma (Homo sapiens) (UniProt P37231); assay: qHTS assay for small molecule antagonists of peroxisome proliferator-activated receptor gamma signaling (AID 588537; active = well fitted inhibition curve with a large enough effect in the signal ratio, with a control signal flat, not every such curve was filed as active; the % refers to the signal ratio; note: potency is the fitted concentration of half-maximal effect)
In short: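 Compounds are tested as concentration series for inhibition of rosiglitazone-driven (50 nM) reporter expression in GeneBLAzer PPAR-gamma-UAS-bla HEK293 cells. After 16 h at 37 C, CCF4 substrate is added for 2 h at room temperature and blue/green fluorescence is measured.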

[14] = qHTS assay for small molecule agonists of retinoid X receptor alpha signaling (AID 588544; calls by dose curve;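 for activation: 0% = DMSO basal wells and 100% = reference agonist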); conditions: HEK293T RXRa-UAS-bla, beta-lactamase reporter, 18 h; 530 nm emission
[15] = biological target: Retinoic acid receptor RXR-alpha (Homo sapiens) (UniProt P19793); assay: as above
[16] = biological target: Bile acid receptor (Homo sapiens) (UniProt Q96RI1); assay: qHTS assay for small molecule antagonists of farnesoid X receptor signaling (AID 588526; calls by dose curve; note: % is set by controls: 0 for no effect and ±100 for the full control effect)
In short: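 Concentration-response titrations were fitted to the Hill equation for half-maximal inhibition and maximal response, with data normalised to 50 uM chenodeoxycholic acid and DMSO control wells. Cells: FXR-UAS-bla HEK293T, dialyzed FBS.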

[17] = biological target: Vitamin D3 receptor (Homo sapiens) (UniProt P11473); assay: qHTS assay for small molecule antagonists of vitamin D receptor signaling (AID 588541; calls by dose curve)
In short: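 VDR-UAS-bla HEK293T cells (2000/well, 2% charcoal-stripped FBS) were treated with titrated compounds plus 1-alpha,25-dihydroxyvitamin D3 (50 nM or 3 nM final) for 16 h at 37 C. CCF4 beta-lactamase fluorescence was read; Hill fits gave IC50.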

[18] = biological target: Androgen receptor (Homo sapiens) (UniProt P10275); assay: qHTS assay for small molecule antagonists of androgen receptor signaling (AID 588516; active = well fitted curve in the direction sought with a large enough effect in the signal ratio, with a control signal flat, not every such curve was filed as active; the % refers to the signal ratio; note: % is set by controls: 0 for no effect and ±100 for the full control effect)
In short: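 AR-UAS-bla GripTite HEK 293 cells (2000/well) treated with compound titrations plus 10 nM R1881 for 16 h at 37C. Beta-lactamase read by CCF4 FRET (460/530 nm); IC50 from Hill fits, normalized to R1881 and DMSO control wells.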

[19] = qHTS assay for small molecule antagonists of peroxisome proliferator-activated receptor delta signaling (AID 588535; active = well fitted inhibition curve with a large enough effect in the signal ratio, with a control signal flat, not every such curve was filed as active; the % refers to the signal ratio;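 for max response: cells co-treated with a PPAR-delta agonist as stimulator during compound exposure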); conditions: HEK293T PPARd-UAS-bla, beta-lactamase FRET ratio, 18 h; 460 nm channel
In short: (§1)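 Inhibition of PPAR-delta response element-driven beta-lactamase expression is measured in HEK293T cells exposed to a compound titration series for 18 hrs at 37 C. Half-maximal inhibition comes from Hill equation fitting.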

[20] = biological target: Peroxisome proliferator-activated receptor delta (Homo sapiens) (UniProt Q03181); assay: as above
Sequence of Peroxisome proliferator-activated receptor delta (Homo sapiens) (Q03181 whole entry, looked up): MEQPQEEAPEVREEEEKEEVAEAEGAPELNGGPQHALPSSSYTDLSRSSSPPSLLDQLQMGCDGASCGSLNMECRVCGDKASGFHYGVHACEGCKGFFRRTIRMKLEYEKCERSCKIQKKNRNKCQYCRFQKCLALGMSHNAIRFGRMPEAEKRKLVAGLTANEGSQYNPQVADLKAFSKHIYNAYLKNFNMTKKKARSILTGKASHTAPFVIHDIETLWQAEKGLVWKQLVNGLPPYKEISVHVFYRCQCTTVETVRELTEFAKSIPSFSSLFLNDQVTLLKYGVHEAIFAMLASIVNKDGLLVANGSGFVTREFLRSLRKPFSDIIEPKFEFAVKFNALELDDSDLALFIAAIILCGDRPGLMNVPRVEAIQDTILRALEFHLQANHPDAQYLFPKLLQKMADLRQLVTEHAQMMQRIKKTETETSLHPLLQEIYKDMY
In short: as §1

NC12CC3CC(CC(C3)C1)C2
inactive: Potency [1] | outcome [2] | Potency [3]

CS(=O)(=O)CCNCc1ccc(-c2ccc3ncnc(Nc4ccc(OCc5cccc(F)c5)c(Cl)c4)c3c2)o1
inactive: Potency [1]

CN(C)CCCN1c2ccccc2CCc2ccc(Cl)cc21
inactive: Potency [1] | outcome [4]

CN1CCN2c3ccccc3Cc3ccccc3C2C1 (centres undefined)
inactive: Potency [1] | outcome [2]

COc1cc2c(c(OC)c1OC)-c1ccc(OC)c(=O)cc1[C@@H](NC(C)=O)CC2
inactive: outcome [5] | outcome [2] | Potency [3] | outcome [4] | outcome [6] | activation [7] -5.98% and 0.799% and 0.899% | outcome [8] | outcome [9]

COc1cc2nc(N3CCN(C(=O)C4COc5ccccc5O4)CC3)nc(N)c2cc1OC (centres undefined)
inactive: outcome [5] | Potency [3]

Cn1c(=O)c2c(ncn2C)n(C)c1=O
-3.75% and 14.5%: max response [14]
inactive: Potency [1] | outcome [2] | Potency [3] | outcome [4] | activation [10] -1.83% | Potency [11] | outcome [12] | Potency [13] | outcome [15]

Cn1c(=O)c2[nH]cnc2n(C)c1=O
inactive: outcome [5] | outcome [2] | Potency [3] | outcome [6] | Potency [16] | outcome [12] | outcome [15] | outcome [9]
-12.6%: max response [14]

CN(CCOc1ccc(NS(C)(=O)=O)cc1)CCc1ccc(NS(C)(=O)=O)cc1
inactive: Potency [1]

O=C(Nc1ccc([N+](=O)[O-])cc1Cl)c1cc(Cl)ccc1O
inactive: outcome [5] | Potency [1] | Potency [3] | activation [10] -5.17% | outcome [9]

CN1C2CCC1CC(OC(=O)C(CO)c1ccccc1)C2 (centres undefined)
inactive: outcome [5] | outcome [2] | Potency [3]

COC(=O)Nc1nc2ccc(C(=O)c3cccs3)cc2[nH]1
inactive: outcome [5] | Potency [1] | Potency [3] | outcome [4]

CC(COc1ccccc1)N(CCCl)Cc1ccccc1 (centres undefined)
23% and 19%: max response [14]
inactive: outcome [5] | outcome [2] | Potency [3] | Potency [11] | outcome [12] | outcome [17] | outcome [8] | outcome [15] | outcome [9]

COc1ccc(CCN(C)CCCC(C#N)(c2ccc(OC)c(OC)c2)C(C)C)cc1OC (centres undefined)
inactive: outcome [5] | outcome [4]

O=c1c(O)c(-c2ccc(O)c(O)c2)oc2cc(O)cc(O)c12
inactive: outcome [5] | outcome [2] | Potency [3] | outcome [4]

CC#C[C@]1(O)CC[C@H]2[C@@H]3CCC4=CC(=O)CCC4=C3[C@@H](c3ccc(N(C)C)cc3)C[C@@]21C
inactive: outcome [5] | Potency [1] | activation [10] -13.5% | outcome [9]

CCOC(=O)Nc1ccc(NCc2ccc(F)cc2)nc1N
inactive: outcome [5] | outcome [2] | Potency [3]

COc1cc2nc(N3CCN(C(=O)c4ccco4)CC3)nc(N)c2cc1OC
inactive: outcome [5] | outcome [4]

Cn1ccc2cc3c(cc21)CCN3C(=O)Nc1cccnc1
inactive: outcome [5] | outcome [2] | Potency [3] | outcome [4]

Cc1cnc(C(=O)NCCc2ccc(S(=O)(=O)NC(=O)NC3CCCCC3)cc2)cn1
inactive: outcome [5] | outcome [2] | Potency [3]

Clc1ccccc1C(c1ccccc1)(c1ccccc1)n1ccnc1
active: Potency [3] 25.1 µM
inactive: outcome [5]

CN(C)C(=O)C(CCN1CCC(O)(c2ccc(Cl)cc2)CC1)(c1ccccc1)c1ccccc1
inactive: outcome [5] | Potency [1] | outcome [4]

CN(C)CCOC(c1ccccc1)c1ccccc1
inactive: outcome [5] | outcome [2] | outcome [6] | outcome [18] | activation [10] -3.72% | Potency [11]

C[C@](N)(Cc1ccc(O)c(O)c1)C(=O)O
inactive: Potency [1] | outcome [4] | outcome [20] | outcome [12] | Potency [13] | outcome [17] | outcome [8] | outcome [15] | outcome [9]
-4.18%: max response [19]
-1.09%: max response [14]

CC(C)(C)C(=O)Oc1ccc(S(=O)(=O)Nc2ccccc2C(=O)NCC(=O)O)cc1
inactive: Potency [1]

O=C(c1ccc(OCCN2CCCCC2)cc1)c1c(-c2ccc(O)cc2)sc2cc(O)ccc12
inactive: outcome [5] | Potency [1] | outcome [8]
active: Potency [11] 39.8 µM | Potency [13] 39.8 µM

CC(C)NCC(O)c1ccc(O)c(O)c1 (centres undefined)
-7.52% and -0.93%: max response [14]
4.84% and 9.19%: max response [19]
inactive: Potency [1] | Potency [3] | activation [10] -1.74% | Potency [11] | outcome [20] | outcome [12] | Potency [13] | outcome [17] | outcome [8] | outcome [15] | outcome [9]

CN1CCN(C2=Nc3cc(Cl)ccc3Nc3ccccc32)CC1
inactive: outcome [5] | Potency [1] | outcome [4]

OCCN(CCO)c1nc(N2CCCCC2)c2nc(N(CCO)CCO)nc(N3CCCCC3)c2n1
inactive: outcome [5] | Potency [3] | outcome [4]
active: Potency [1] 31.6 µM and 22.4 µM

CC(=O)OCC(CCn1cnc2cnc(N)nc21)COC(C)=O
inactive: Potency [1]

CS(=O)(=O)Nc1ccc([N+](=O)[O-])cc1Oc1ccccc1
inactive: Potency [1] | Potency [3]

CC[C@@]1(O)C(=O)OCc2c1cc1n(c2=O)Cc2cc3c(CN(C)C)c(O)ccc3nc2-1
active: Potency [1] 79.4 µM
